{"source": "PubChem BioAssay (EPA / NIEHS)", "note": "Values joined by “and” are separate entries in the source; they are usually repeats but may differ in a detail not shown here. Identical values can stand only once. The source holds several records for some structures; these can differ, active in one and inactive in another. Active and inactive are the calls of the source. How the source made its calls: active means hit-call score of the fitted dose curve at least 0.9, where 1 is the maximum; inactive means score below 0.9."}
{"read-out": "not listed separately", "assay": "BSK_hDFCGF_Proliferation: Cell Proliferation Assessment in the BioMAP Diversity Plus: hDFCGF Assay (AID 2283059);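 further: curves fitted for both rise and fall of signal versus DMSO baseline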", "settings": "primary human foreskin fibroblasts", "outline": "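This proliferation readout used SRB total-protein staining of human foreskin fibroblasts […], normalized to DMSO with bidirectional curve fitting.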"}
{"smiles": "CCn1c2ccccc2c2cc(N)ccc21", "outcome": "inactive"}
{"smiles": "Cc1ccc(Nc2ccc(O)c3c2C(=O)c2ccccc2C3=O)cc1", "AC50": "2.4 µM (active)"}
{"smiles": "Cc1ccc(O)c(C(C)(C)C)c1", "AC50": "13.6 µM (active)"}
{"smiles": "CCCCCCCCCCCCCCCCCC(=O)OCC(CC)CCCC", "note": "(stereo unspecified)", "outcome": "inactive"}
{"smiles": "CCCCC(CC)COCCC#N", "note": "(stereo unspecified)", "AC50": "11.1 µM (active)"}
{"smiles": "C[C@H]1C[C@@H]2[C@H]([C@@H](O)C[C@@]3(C)[C@H]2CC[C@]3(O)C(=O)CO)[C@@]2(C)C=CC(=O)C=C12", "outcome": "inactive"}
{"smiles": "O=P(c1ccccc1)(c1ccccc1)c1ccccc1", "outcome": "inactive"}
{"smiles": "CC(C)Oc1ccccc1O", "AC50": "20 µM (active)"}
{"smiles": "CC(=O)/C=C/C1=C(C)CCCC1(C)C", "outcome": "inactive"}
{"smiles": "CC[Si](OC(C)=O)(OC(C)=O)OC(C)=O", "AC50": "16.1 µM (active)", "outcome": "inactive"}
{"smiles": "CNC[C@H](O)c1cccc(O)c1", "outcome": "inactive"}
{"smiles": "O=[N+]([O-])c1cc(C(F)(F)F)ccc1Cl", "AC50": "0.0171 µM (active)"}
{"smiles": "CCCCCCCCCC=O", "outcome": "inactive"}
{"smiles": "COc1cc(C=O)ccc1OC(=O)C(C)C", "outcome": "inactive"}
{"smiles": "Nc1cc([N+](=O)[O-])ccc1O", "AC50": "20 µM (active) and 10.8 µM (active)"}
{"smiles": "CCc1c(C)cc(N)c(CC)c1N", "outcome": "inactive"}
{"smiles": "C=C(C)C(=O)O[C@H]1C[C@@H]2CC[C@@]1(C)C2(C)C", "AC50": "13.1 µM (active)"}
{"smiles": "CC(=O)O[C@]1(C(C)=O)CC[C@H]2[C@@H]3C[C@H](C)C4=CC(=O)CC[C@]4(C)[C@H]3CC[C@@]21C", "AC50": "0.0802 µM (active)"}
{"smiles": "CC1COc2ccccc2N1C(=O)C(Cl)Cl", "note": "(stereo unspecified)", "AC50": "8.61 µM (active)"}
{"smiles": "CC(C)(COC(=O)c1ccccc1)COC(=O)c1ccccc1", "AC50": "32.1 µM (active)"}
{"smiles": "CC(C)c1ccc(C(C)C)cc1", "AC50": "33.4 µM (active)"}
{"smiles": "CCC(=O)OCc1ccccc1", "outcome": "inactive"}
{"smiles": "CC(=O)OCCC(C)CC(C)(C)C", "note": "(stereo unspecified)", "outcome": "inactive"}
{"smiles": "CC1CCC(C(C)CS)CC1S", "note": "(stereo unspecified)", "AC50": "4.84 µM (active)"}
{"smiles": "CC(=O)[C@H]1CC[C@H]2[C@@H]3CC=C4C[C@@H](O)CC[C@]4(C)[C@H]3CC[C@]12C", "outcome": "inactive"}
{"read-out": "Macrophage colony-stimulating factor (MCSF), CSF1 (gene 1435)", "assay": "BSK_hDFCGF_MCSF: BioMAP Diversity Plus: hDFCGF Assay for Macrophage colony-stimulating factor (MCSF) Biomarker Activity (AID 2283060)", "settings": "primary human foreskin fibroblasts; actives raise or lower the signal", "outline": "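M-CSF levels, determined by ELISA, are taken at 24 h after dosing human skin fibroblasts. Responses in either direction are fitted with DMSO serving as the baseline.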"}
{"smiles": "CCn1c2ccccc2c2cc(N)ccc21", "outcome": "inactive"}
{"smiles": "Cc1ccc(Nc2ccc(O)c3c2C(=O)c2ccccc2C3=O)cc1", "outcome": "inactive"}
{"smiles": "Cc1ccc(O)c(C(C)(C)C)c1", "AC50": "30.9 µM (active)"}
{"smiles": "CCCCCCCCCCCCCCCCCC(=O)OCC(CC)CCCC", "note": "(stereo unspecified)", "outcome": "inactive"}
{"smiles": "CCCCC(CC)COCCC#N", "note": "(stereo unspecified)", "outcome": "inactive"}
{"smiles": "C[C@H]1C[C@@H]2[C@H]([C@@H](O)C[C@@]3(C)[C@H]2CC[C@]3(O)C(=O)CO)[C@@]2(C)C=CC(=O)C=C12", "outcome": "inactive"}
{"smiles": "O=P(c1ccccc1)(c1ccccc1)c1ccccc1", "outcome": "inactive"}
{"smiles": "CC(C)Oc1ccccc1O", "outcome": "inactive"}
{"smiles": "CC(=O)/C=C/C1=C(C)CCCC1(C)C", "outcome": "inactive"}
{"smiles": "CC[Si](OC(C)=O)(OC(C)=O)OC(C)=O", "outcome": "inactive"}
{"smiles": "CNC[C@H](O)c1cccc(O)c1", "outcome": "inactive"}
{"smiles": "O=[N+]([O-])c1cc(C(F)(F)F)ccc1Cl", "outcome": "inactive"}
{"smiles": "CCCCCCCCCC=O", "outcome": "inactive"}
{"smiles": "COc1cc(C=O)ccc1OC(=O)C(C)C", "outcome": "inactive"}
{"smiles": "Nc1cc([N+](=O)[O-])ccc1O", "outcome": "inactive"}
{"smiles": "CCc1c(C)cc(N)c(CC)c1N", "outcome": "inactive"}
{"smiles": "C=C(C)C(=O)O[C@H]1C[C@@H]2CC[C@@]1(C)C2(C)C", "AC50": "28.4 µM (active)"}
{"smiles": "CC(=O)O[C@]1(C(C)=O)CC[C@H]2[C@@H]3C[C@H](C)C4=CC(=O)CC[C@]4(C)[C@H]3CC[C@@]21C", "outcome": "inactive"}
{"smiles": "CC1COc2ccccc2N1C(=O)C(Cl)Cl", "note": "(stereo unspecified)", "outcome": "inactive"}
{"smiles": "CC(C)(COC(=O)c1ccccc1)COC(=O)c1ccccc1", "AC50": "20 µM (active)"}
{"smiles": "CC(C)c1ccc(C(C)C)cc1", "outcome": "inactive"}
{"smiles": "CCC(=O)OCc1ccccc1", "outcome": "inactive"}
{"smiles": "CC(=O)OCCC(C)CC(C)(C)C", "note": "(stereo unspecified)", "outcome": "inactive"}
{"smiles": "CC1CCC(C(C)CS)CC1S", "note": "(stereo unspecified)", "AC50": "6.95 µM (active)"}
{"smiles": "CC(=O)[C@H]1CC[C@H]2[C@@H]3CC=C4C[C@@H](O)CC[C@]4(C)[C@H]3CC[C@]12C", "outcome": "inactive"}
